Rv3671c protease = Rv3671c serine protease inhibitors, primary screen, biochemical, fluorescence polarization, M. tuberculosis H37Rv; P9WHR9; inhibition, % at 5.96 µM; 320,000 tested, 0.048% active; in the data active = inhibition above about 38%;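 also: extracellular domain of Rv3671c used as enzyme; 0% = enzyme with DMSO and 100% = no enzyme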
FadD28 FP inh = inhibitors of FadD28 bisubstrate probe binding, primary screen, biochemical, fluorescence polarization, single point; AID 588549, 2011; inhibition, % at 12.5 µM; 360,000 tested, 0.22% active; in the data active = inhibition above about 8.5%, passing the limit was not always enough
UGM FP inh = M. tuberculosis UGM enzyme inhibitors, primary screen, biochemical, fluorescence polarization, single point. UDP-galactopyranose mutase (Mycobacterium tuberculosis (strain ATCC 25618 / H37Rv)), …. purified UGM, fluorescence polarization probe displacement. inhibition, % at 10 µM. 320,000 tested, 0.06% active; in the data active = inhibition above about 10%, passing the limit was not always enough
Target sequence (P9WIQ1 whole entry, looked up): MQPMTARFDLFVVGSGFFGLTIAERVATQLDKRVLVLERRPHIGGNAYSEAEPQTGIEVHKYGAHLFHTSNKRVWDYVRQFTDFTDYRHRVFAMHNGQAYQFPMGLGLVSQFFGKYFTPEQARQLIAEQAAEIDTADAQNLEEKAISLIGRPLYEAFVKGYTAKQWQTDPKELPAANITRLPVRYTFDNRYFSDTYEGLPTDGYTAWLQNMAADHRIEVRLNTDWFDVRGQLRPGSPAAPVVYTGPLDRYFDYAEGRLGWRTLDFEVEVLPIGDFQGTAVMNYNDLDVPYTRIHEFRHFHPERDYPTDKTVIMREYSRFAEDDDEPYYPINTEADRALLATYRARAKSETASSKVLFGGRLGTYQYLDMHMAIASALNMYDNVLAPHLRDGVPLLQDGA
Y pestis TopoI = Yersinia pestis topoisomerase I inhibitors, primary screen, biochemical, cleavage product accumulation, plate reader, single point | 360,000 tested, 0.064% active | DNA topoisomerase I (Yersinia pestis CO92) | activity, % at 10 µM | Y. pestis Topo-I cleavage product accumulation; in the data active = activity above about 50%, passing the limit was not always enough
PfHsp40 rescue = rescue of yeast from PfHsp40 toxicity, primary screen, S. cerevisiae, ATP luminescence. AID 504582, 2011. S. cerevisiae expressing PfHsp40, growth rescue. growth rescue, % at 12.5 µM. 340,000 tested, 0.68% active; in the data active = growth rescue above about 28%, passing the limit was not always enough;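 also: yeast W303a lacking pdr1 and pdr3 grown in galactose medium; growth measured after three days at 30 °C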
Mtb bLac sens = beta-lactam sensitization of Mtb H37Rv, H37Rv. M. tuberculosis H37Rv growth with meropenem, percent inhibition. inhibition, % at 25 µM. 330,000 tested, 0.27% active. AID 434955, 2010; call rule not given here;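 also: growth measured after seven days incubation then overnight dye step; 0% = bacteria only wells and 100% = bacteria with antibiotic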
Starred values were filed as active, the others as inactive; ? = inconclusive; . = no result given. An excerpt weighted towards active compounds, which were near 0.98% of everything screened.

SMILES | Rv3671c protease | FadD28 FP inh | UGM FP inh | Y pestis TopoI | PfHsp40 rescue | Mtb bLac sens
Cc1cc(-c2ccccc2C(=O)O)on1 | -5.5 | -2.2 | 2.6 | -0.9 | -1.4 | -7.0
O=C(CCc1ccccc1)NNC(=S)NC(=O)c1ccccc1 | 4.2 | -0.2 | -0.4 | 8.4 | 314.2* | 96.9
COc1cccc(Oc2cn[nH]c2-c2ccc(OC)cc2O)c1 | 4.2 | -11.1 | -0.3 | 2.1 | 0.6 | 3.2
CC(C)CC(NC(=O)CCCNC(=O)CCC(=O)OC1O[C@H]2OC3(C)CC[C@H]4[C@H](C)CCC(C1C)C24OO3)C(=O)O (some centres not stated) | 5.8 | 0.3 | -0.3 | -4.9 | 195.8* | -2.9
COC1CCC(OC2CC(C3(C)CCC4(CC(O)C(C)C(C(C)/C=C(\C)C(=O)C(C)CC(C)C(=O)O)O4)O3)OC3(OC(C4OC(O)(CO)C(C)CC4C)CC3C)C2C)OC1C (configuration not stated) | . | 3.0 | . | 43.8 | 219.6* | .
O=C(O)c1ccccc1C1=Nc2ccc(O)cc2Oc2cc(O)ccc21 | 20.0 | -1.3 | 14.3* | -0.5 | 0.0 | -4.5
CC(=O)Nc1ccc(CN(C)c2c(C)nc3ccc(C(=O)Nc4ccc(Cl)c(Cl)c4)cn23)cc1 | . | -3.3 | . | 6.6 | . | .
COCCNC(=S)N1CCC(C(=O)c2ccc(C)cc2)CC1 | -2.5 | -1.2 | -1.0 | -0.6 | 48.1* | -9.8
O=C(NC(c1ccc(Cl)cc1)c1cnccn1)C1CCN(CCCc2ccccc2)CC1 (configuration not stated) | . | -0.8 | . | 12.2 | . | .
COc1ccccc1-c1cc(C(F)(F)F)nc(S(=O)(=O)CCCC(=O)N2CCOCC2)n1 | -8.9 | -3.4 | 4.5 | -6.8 | 1.0 | 93.7
COc1cc(/C=C2/C(=O)NN(c3ccc(Cl)c(Cl)c3)C2=O)cc([N+](=O)[O-])c1O | -2.3 | 28.2* | 3.8 | -13.8 | 2.4 | 41.3
C/C(=N\Nc1cc(C)nc(-c2ccccc2O)n1)c1ccccc1 | -12.7 | -3.6 | -1.9 | -7.4 | 0.7 | 21.9
Nc1nc(N)nc(-c2ccc(Oc3ccccc3)cc2)n1 | -7.9 | -0.1 | -0.6 | 8.4 | -0.5 | 7.6
CC(C)CCNC(=O)c1onc(CSc2ccc(F)c(F)c2)c1C(=O)NCCC(C)C | -3.1 | -1.6 | 0.4 | 2.9 | 37.3* | -5.6
O=C(Nc1nnc(C2=COCCO2)o1)c1cccc([N+](=O)[O-])c1 | 3.1 | -0.4 | -0.8 | 3.2 | 1.3 | 1.4
COc1cc(C2c3cc(O)c(OC)cc3CC(C(=O)O)C2CO)ccc1O (configuration not stated) | . | -2.3 | . | -10.6 | -0.9 | .
Cc1ccc(C)c(NS(=O)(=O)c2ccc(NC(=O)CSc3ccc(Cl)cc3)cc2)c1 | -8.1 | ? | -2.1 | -0.9 | -1.6 | -7.3
Cc1c(C(=O)Nc2ccc3c(c2)OCCO3)sc2nc(-c3ccccc3)cn12 | -24.9 | -4.1 | 0.3 | 21.4 | 144.9* | -1.0
O=C1C2C3C=CC(C3)C2C(=O)N1CCN1CCN(S(=O)(=O)c2ccc3ccccc3c2)CC1 (configuration not stated) | 7.9 | -0.8 | 10.0* | -9.1 | 0.7 | -8.2
COc1c(N2CCN(C(=S)NCc3ccccc3)C(C)C2)c(F)cc2c(=O)c(C(=O)O)cn(C3CC3)c12 (configuration not stated) | -5.9 | -1.3 | -2.3 | 61.7* | ? | 99.6
O=C(COc1c(F)c(F)c(C(F)(F)F)c(F)c1F)Nc1ccc(N2CCOCC2)c(Cl)c1 | -7.9 | -1.7 | -0.4 | -4.6 | 29.7* | -2.1
O=C1NC(Cc2ccccc2)c2nc3ccc(F)cc3c(=O)n2-c2cc3ccccc3cc21 (configuration not stated) | . | -0.7 | . | 66.0* | . | .
CCCCCCOc1ccc(/C(N)=N/O)cc1 | 5.6 | 1.0 | -1.5 | 9.2 | 0.3 | 2.9
CCC(=O)C1=C(O)C(c2cccc(Oc3ccccc3)c2)CCC1=O (configuration not stated) | -4.2 | -3.9 | 1.9 | -1.9 | 210.6* | -4.2
CN=c1scc(-c2ccccc2F)n1/N=C/c1ccc(O)c(O)c1O | . | 9.1* | . | -12.1 | 30.1* | .
SMILES | Rv3671c protease | FadD28 FP inh | UGM FP inh | Y pestis TopoI | PfHsp40 rescue | Mtb bLac sens
Cc1ccc2c(CN3CCN(c4ccccc4F)CC3)cc(=O)oc2c1 | . | 0.8 | . | . | . | .
Cc1cc(C)cc(-n2ncc3c2CCCC3NC(=O)c2ccccc2)c1 (configuration not stated) | . | 0.3 | . | 24.2 | . | .
CCCCCCSc1ccc([C@H]2N[C@@](C)(C(=O)OC)[C@H]3C(=O)N(C)C(=O)[C@@H]23)cc1 | -13.4 | -3.5 | 2.0 | 6.7 | 39.2* | 6.3
CN(C)CCN=Cc1c(O)n(Cc2ccc3c(c2)OCO3)c(=S)[nH]c1=O | -19.2 | -1.8 | 1.1 | -2.7 | 82.1* | -4.2
COc1cc2c(cc1OC)CN(C(=O)c1cccc(S(=O)(=O)N3CCc4ccccc43)c1)CC2 | -9.7 | -0.3 | 0.7 | 23.1 | 3.7 | 0.3
CCOC(=O)N1CCN(S(=O)(=O)c2ccc(C(=O)NNc3nc4ccc(Cl)cc4s3)cc2)CC1 | -4.4 | 11.7* | 0.1 | 25.8 | 274.2* | 3.6
CCc1nc2ccc(C(=O)NCCC(C)C)cn2c1N(C)Cc1ccc(OC)cc1 | . | -1.5 | . | 25.2 | . | .
N#CCCCC#Cc1ccc2c(c1)COc1c3ccccc3nn1-2 | -17.2 | -4.3 | 1.3 | 32.6 | 123.6* | 94.4
CCOC(=O)c1sc(=S)n(-c2cc(OC)ccc2OC)c1N | 1.1 | -1.5 | 3.0 | -1.9 | 200.5* | 83.5
COc1ccc(N2CCN(C(=O)COC(=O)CC(NC(N)=O)c3ccc(Cl)cc3)CC2)cc1 (configuration not stated) | . | -3.3 | . | 9.9 | . | .
COc1ccc(-c2cc(-c3c(O)c(OC)c4occc4c3OC)[nH]n2)cc1OC | 8.2 | 3.8 | -1.1 | -13.5 | 31.5* | -8.5
N=C(N)c1ccc(OCCCCCOc2ccc(C(=N)N)cc2)cc1 | 5.3 | 0.8 | -0.4 | 7.7 | 112.3* | 99.9
O=C(NC(=S)NCc1ccccc1)c1cccc(Cl)c1 | 4.3 | -1.3 | -4.1 | 8.4 | 28.9* | 0.6
N#Cc1cccc(-c2csc(C(O)(c3ccccc3)C(F)(F)F)n2)c1 (configuration not stated) | . | -3.5 | . | -4.4 | . | .
O=C(Nc1ccc(NC(=O)c2ccc(Cl)cc2Cl)cc1)c1ccc2c(c1)OCO2 | -1.6 | 0.0 | 0.1 | 1.8 | -0.7 | 7.9
CC1(C)CC(=O)C(C2C3=C(CC(C)(C)CC3=O)Oc3c(Br)cc(Br)cc32)=C(O)C1 (configuration not stated) | 6.3 | -2.2 | 0.0 | 13.0 | 54.9* | 6.8
Cc1ccc(NS(=O)(=O)c2ccc(NC(=O)C(C)Sc3ccc(Cl)cc3)cc2)c(C)c1 (configuration not stated) | -207.0 | -1.8 | 0.1 | 4.1 | 93.3* | -0.1
COCCN1C[C@@H](CO)O[C@@H](n2cnc3c(NCCCO)ncnc32)C1 | . | 0.3 | . | -6.0 | . | .
CCOC(=O)c1cn(CC)c2ccc(Br)cc2c1=O | 0.1 | -0.6 | -4.6 | 1.5 | 0.3 | -2.9
